Molecules are shown by their SMILES. Results filed as inconclusive are left out. The list shows a part of the results. Activity calls are given as the source filed them. Calls follow the shape of the dose curve; as a rule, active = well fitted curve in the direction sought with a large enough effect; inconclusive = small, poorly fitted or top-dose-only effect, or another doubt; inactive = no such curve, though single readings can be large; an effect the other way counts as inactive or inconclusive.

The target in one experiment is RecQ-like DNA helicase BLM (Homo sapiens) (UniProt P54132). In words: qHTS for Inhibitors of WRN Helicase: BLM Helicase Counterscreen for WRN Inhibitors (AID 720503). Also: nearly all actives have a fitted effect of over 60% in size. Also: potency is read from the fitted curve at half-maximal effect. The following applies: Recombinant BLM helicase DNA unwinding, red fluorescence; series mostly up to 57.1 µM. An outline of the steps: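 BLM at 1 nM was preincubated with compound for 15 min at room temperature in 25 mM Tris-HCl pH 8.0, 50 mM NaCl, 2 mM MgCl2, 1 mM DTT and 0.01% Tween-20. Unwinding was started with 100 nM DNA and 2 mM ATP (final). Fluorescence (ex 525/em 598 nm) was read twice, 15 min apart, and normalized to enzyme-free and DMSO controls.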
Sequence of RecQ-like DNA helicase BLM (Homo sapiens) (P54132 whole entry, looked up): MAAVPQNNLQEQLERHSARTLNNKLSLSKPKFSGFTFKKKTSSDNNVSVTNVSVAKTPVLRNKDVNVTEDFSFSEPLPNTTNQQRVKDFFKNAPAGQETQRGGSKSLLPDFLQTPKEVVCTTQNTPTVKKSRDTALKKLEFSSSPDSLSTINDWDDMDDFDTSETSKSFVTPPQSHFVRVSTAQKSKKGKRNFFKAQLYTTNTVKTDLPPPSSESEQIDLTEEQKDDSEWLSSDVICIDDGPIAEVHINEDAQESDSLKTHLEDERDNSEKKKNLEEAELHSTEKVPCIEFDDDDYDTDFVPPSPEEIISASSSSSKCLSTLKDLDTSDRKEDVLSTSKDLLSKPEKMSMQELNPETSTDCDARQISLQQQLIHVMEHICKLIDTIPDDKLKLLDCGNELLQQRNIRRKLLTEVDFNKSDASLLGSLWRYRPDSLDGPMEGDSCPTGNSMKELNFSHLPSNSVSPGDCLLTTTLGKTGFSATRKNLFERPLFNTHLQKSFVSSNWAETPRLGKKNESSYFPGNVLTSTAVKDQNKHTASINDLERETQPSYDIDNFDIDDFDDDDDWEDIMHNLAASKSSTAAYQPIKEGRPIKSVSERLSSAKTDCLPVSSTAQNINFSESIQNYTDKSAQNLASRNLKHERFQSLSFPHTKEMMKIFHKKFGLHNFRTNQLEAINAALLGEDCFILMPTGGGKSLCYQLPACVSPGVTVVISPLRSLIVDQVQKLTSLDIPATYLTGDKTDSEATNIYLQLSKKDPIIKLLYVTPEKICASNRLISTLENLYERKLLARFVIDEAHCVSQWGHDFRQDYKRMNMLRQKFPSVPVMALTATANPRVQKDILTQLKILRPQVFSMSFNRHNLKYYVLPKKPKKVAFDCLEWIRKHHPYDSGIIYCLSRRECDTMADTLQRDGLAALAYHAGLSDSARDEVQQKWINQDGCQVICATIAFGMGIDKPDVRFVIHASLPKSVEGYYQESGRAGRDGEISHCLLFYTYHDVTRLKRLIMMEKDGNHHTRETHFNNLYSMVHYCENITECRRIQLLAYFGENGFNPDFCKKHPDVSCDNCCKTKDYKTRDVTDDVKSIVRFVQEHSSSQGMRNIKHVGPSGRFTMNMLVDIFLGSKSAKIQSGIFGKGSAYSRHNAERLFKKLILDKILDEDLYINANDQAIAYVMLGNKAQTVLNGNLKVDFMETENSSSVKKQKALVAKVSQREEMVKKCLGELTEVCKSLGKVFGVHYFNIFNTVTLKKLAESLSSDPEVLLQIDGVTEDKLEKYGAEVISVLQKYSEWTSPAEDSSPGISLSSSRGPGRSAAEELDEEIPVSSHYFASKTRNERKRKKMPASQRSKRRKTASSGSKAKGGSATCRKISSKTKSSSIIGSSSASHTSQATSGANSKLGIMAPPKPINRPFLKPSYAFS
In the case of `COc1ccc(Cl)cc1-c1cc(C(=O)Nc2cc(OC)c(OC)c(OC)c2)[nH]n1`, the Potency is 27.1 µM (active).

Regarding `CN(C)c1nc(Nc2ccc(Cl)c(Cl)c2)nc(N(C)C)n1`, the Potency result was “inactive”. On to `COc1cccc2c1C(=O)c1c(O)c3c(c(O)c1C2=O)CC(O)(C(C)=NNC(=O)c1ccc(Cl)c(Cl)c1)CC3OC1CC(N)C(O)C(C)O1` (configuration not stated), for which the Potency was 4.29 µM (active).

For `N#C/C(=C\C1=C(N2CCOCC2)C(=C\c2ccccc2)/CC1)C(=O)Nc1ccccc1F`, the Potency was 21.5 µM (active). The same measure, in the same setting: the value for `CCOc1ccccc1C(=O)NCc1ccco1` was 19.2 µM (active).

As for `CCc1ccc2nc3sc(C(=O)Nc4nnc(CC)s4)c(N)c3cc2c1`, the Potency was 10.8 µM (active). In the case of `CCN(CC)CCOc1ccc2c(c1)C(=NNC(=O)c1ccccn1)c1cc(OCCN(CC)CC)ccc1-2`, the Potency entry was “inactive”.

Test system in a further experiment: not listed separately
Description: qHTS Assay for Identifying Gametocytocidal Compounds (AID 743244).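 Also: % is scaled to controls: 0 for no effect and ±100 for the full control effect; actives lower the fluorescent signal which means gametocytes are killed.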 The following applies: P. falciparum 3D7 stage III-V gametocytes, alamarBlue, 72 h; hits give low values. An outline of the steps: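 3D7 gametocytes, stages III–V, 20,000/well; cpd 72 h, 37 °C/5% CO2; + alamarBlue 24 h; fluor. Ex 525/Em 598.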
(qHTS replaces the single test concentration by a dilution series.)
Consider `NC[C@@H]1O[C@H](O[C@H]2[C@@H](O)[C@H](O[C@@H]3[C@@H](O)[C@H](N)C[C@H](N)[C@H]3O[C@H]3O[C@H](CN)[C@@H](O)[C@H](O)[C@H]3N)O[C@@H]2CO)[C@H](N)[C@@H](O)[C@@H]1O`, for which the max response is -12% (inactive). In the case of `CC(O)[C@@H]1NC(=O)[C@H](CCCCN)NC(=O)[C@@H](Cc2c[nH]c3ccccc23)NC(=O)[C@H](Cc2ccccc2)NC(=O)[C@@H](NC(=O)[C@H](N)Cc2ccccc2)CSSC[C@@H](C(=O)N[C@H](CO)[C@@H](C)O)NC1=O` (some centres not stated), the max response is -8.72% (inactive). `CC[C@]1(O)CC2CN(CCc3c([nH]c4ccccc34)[C@@](C(=O)OC)(c3cc4c(cc3OC)N(C)[C@H]3[C@@](O)(C(N)=O)[C@H](O)[C@]5(CC)C=CCN6CC[C@]43[C@@H]65)C2)C1` (some centres not stated): the max response was -7.92% (inactive). `CCCCCCCCCCCCCCCC(=O)O[C@@H]1[C@@H](O)[C@@H](O)[C@@H]([C@H](NC(=O)[C@@H]2C[C@@H](CCC)CN2C)[C@H](C)Cl)O[C@@H]1SC`: the max response was -16.5% (inactive). `O=C(O)[C@H]1/C(=C/CO)O[C@@H]2CC(=O)N21`: the max response is 8.98% (inactive). Still for that read-out and setting: the value for `N[C@H]1CN(c2c(F)cc3c(=O)c(C(=O)O)cn(C4C[C@H]4F)c3c2Cl)CC12CC2` (some centres not stated) was -6.9% (inactive); that for `CCCCC(F)(F)[C@@]1(O)CC[C@H]2[C@@H](CC(=O)[C@@H]2CCCCCCC(=O)O)O1` was 2.98% (inactive). For `C=C1C(=C/C=C2\CCC[C@]3(C)[C@@H]([C@H](C)CCCC(C)C)CC[C@@H]23)C[C@@H](O)C[C@@H]1O`, the max response is -2.16% (inactive). As to `CN(C)c1cc(NC(=O)CNC(C)(C)C)c(O)c2c1C[C@H]1C[C@H]3[C@H](N(C)C)C(=O)C(C(N)=O)=C(O)[C@@]3(O)C(=O)C1=C2O`, the max response is 7.63% (inactive). `C/C=C/C1=C(C(=O)O)N2C(=O)[C@@H](NC(=O)[C@H](N)c3ccc(O)cc3)[C@H]2SC1`: the max response is 9.08% (inactive).
